JMJD2A Tudor inh: qHTS Assay for Inhibitors of JMJD2A-Tudor Domain; hit rate 4.4% among 390,000; Potency, µM (top dose mostly 114 µM), without a hit: at the highest dose activity change, negative = inhibition, most hits filed as inhibitors; AlphaScreen JMJD2A-Tudor / H3K4me3 peptide binding; AID 504339, 2011; note: % is set by controls: 0 for no effect and ±100 for the full control effect; nearly all actives have a fitted effect of over 50% in size
Sfp PPTase inh: qHTS Assay for Inhibitors of Bacillus subtilis Sfp phosphopantetheinyl transferase (PPTase); 4'-phosphopantetheinyl transferase ffp (Bacillus subtilis), Q9F4F7; Biochemical Sfp PPTase activity, qHTS; Potency, µM, inactives show largest response in the series, negative = inhibition, most hits filed as inhibitors; hit rate 3.5% among 310,000; AID 1490, 2009;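 note: the enzyme is Sfp with the accession as filed and its product quenches rhodamine fluorescence; 0% = enzyme reaction without inhibitor and -100% = no enzyme wells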
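Fluorescence-quenching assay with 15 nM Sfp, 5 uM rhodamine-CoA and 12.5 uM BHQ-2-labelled ybbR peptide in pH 7.6 Hepes/MgCl2 buffer. Enzyme was pre-incubated with compound for 15 min at room temperature. Rate was taken from the 30-min fluorescence change (525/598 nm).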
HP1b chromo inh: HTS for Inhibitors of HP1-beta Chromodomain Interactions with Methylated Histone Tails. Potency, µM (series often up to 114 µM), for the others: top-dose activity change, negative = inhibition, hits mostly inhibitors. Chromobox protein homolog 1 (Homo sapiens), P83916. AlphaScreen HP1-beta / biotin-H3K9me3 peptide binding. hit rate 0.56% among 390,000; note: nearly all actives have a fitted effect of over 70% in size
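HP1-beta protein (50 nM final) preincubated 30 min at room temperature with biotinylated H3(1-18)K9me3 peptide (50 nM) in PBS pH 7.4, 0.01% Tween-20, then compound added for 30 min. AlphaScreen streptavidin donor/nickel chelate acceptor beads (10 ug/mL final), 30 min dark, luminescence read.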
BAZ2B block: qHTS Assay for Inhibitors of BAZ2B. Potency, µM (series often up to 114 µM), for inactives: at the highest dose activity change, negative = inhibition, actives largely listed as inhibitors. AID 504333, 2011. hit rate 4.4% among 360,000. Bromodomain adjacent to zinc finger domain protein 2B (Homo sapiens), Q9UIF8. AlphaScreen BAZ2B-H3K14Ac peptide displacement; note: % is set by controls: 0 for no effect and ±100 for the full control effect; nearly all actives have a fitted effect of over 60% in size
Target sequence (Q9UIF8 whole entry, looked up, the tested form may be a part): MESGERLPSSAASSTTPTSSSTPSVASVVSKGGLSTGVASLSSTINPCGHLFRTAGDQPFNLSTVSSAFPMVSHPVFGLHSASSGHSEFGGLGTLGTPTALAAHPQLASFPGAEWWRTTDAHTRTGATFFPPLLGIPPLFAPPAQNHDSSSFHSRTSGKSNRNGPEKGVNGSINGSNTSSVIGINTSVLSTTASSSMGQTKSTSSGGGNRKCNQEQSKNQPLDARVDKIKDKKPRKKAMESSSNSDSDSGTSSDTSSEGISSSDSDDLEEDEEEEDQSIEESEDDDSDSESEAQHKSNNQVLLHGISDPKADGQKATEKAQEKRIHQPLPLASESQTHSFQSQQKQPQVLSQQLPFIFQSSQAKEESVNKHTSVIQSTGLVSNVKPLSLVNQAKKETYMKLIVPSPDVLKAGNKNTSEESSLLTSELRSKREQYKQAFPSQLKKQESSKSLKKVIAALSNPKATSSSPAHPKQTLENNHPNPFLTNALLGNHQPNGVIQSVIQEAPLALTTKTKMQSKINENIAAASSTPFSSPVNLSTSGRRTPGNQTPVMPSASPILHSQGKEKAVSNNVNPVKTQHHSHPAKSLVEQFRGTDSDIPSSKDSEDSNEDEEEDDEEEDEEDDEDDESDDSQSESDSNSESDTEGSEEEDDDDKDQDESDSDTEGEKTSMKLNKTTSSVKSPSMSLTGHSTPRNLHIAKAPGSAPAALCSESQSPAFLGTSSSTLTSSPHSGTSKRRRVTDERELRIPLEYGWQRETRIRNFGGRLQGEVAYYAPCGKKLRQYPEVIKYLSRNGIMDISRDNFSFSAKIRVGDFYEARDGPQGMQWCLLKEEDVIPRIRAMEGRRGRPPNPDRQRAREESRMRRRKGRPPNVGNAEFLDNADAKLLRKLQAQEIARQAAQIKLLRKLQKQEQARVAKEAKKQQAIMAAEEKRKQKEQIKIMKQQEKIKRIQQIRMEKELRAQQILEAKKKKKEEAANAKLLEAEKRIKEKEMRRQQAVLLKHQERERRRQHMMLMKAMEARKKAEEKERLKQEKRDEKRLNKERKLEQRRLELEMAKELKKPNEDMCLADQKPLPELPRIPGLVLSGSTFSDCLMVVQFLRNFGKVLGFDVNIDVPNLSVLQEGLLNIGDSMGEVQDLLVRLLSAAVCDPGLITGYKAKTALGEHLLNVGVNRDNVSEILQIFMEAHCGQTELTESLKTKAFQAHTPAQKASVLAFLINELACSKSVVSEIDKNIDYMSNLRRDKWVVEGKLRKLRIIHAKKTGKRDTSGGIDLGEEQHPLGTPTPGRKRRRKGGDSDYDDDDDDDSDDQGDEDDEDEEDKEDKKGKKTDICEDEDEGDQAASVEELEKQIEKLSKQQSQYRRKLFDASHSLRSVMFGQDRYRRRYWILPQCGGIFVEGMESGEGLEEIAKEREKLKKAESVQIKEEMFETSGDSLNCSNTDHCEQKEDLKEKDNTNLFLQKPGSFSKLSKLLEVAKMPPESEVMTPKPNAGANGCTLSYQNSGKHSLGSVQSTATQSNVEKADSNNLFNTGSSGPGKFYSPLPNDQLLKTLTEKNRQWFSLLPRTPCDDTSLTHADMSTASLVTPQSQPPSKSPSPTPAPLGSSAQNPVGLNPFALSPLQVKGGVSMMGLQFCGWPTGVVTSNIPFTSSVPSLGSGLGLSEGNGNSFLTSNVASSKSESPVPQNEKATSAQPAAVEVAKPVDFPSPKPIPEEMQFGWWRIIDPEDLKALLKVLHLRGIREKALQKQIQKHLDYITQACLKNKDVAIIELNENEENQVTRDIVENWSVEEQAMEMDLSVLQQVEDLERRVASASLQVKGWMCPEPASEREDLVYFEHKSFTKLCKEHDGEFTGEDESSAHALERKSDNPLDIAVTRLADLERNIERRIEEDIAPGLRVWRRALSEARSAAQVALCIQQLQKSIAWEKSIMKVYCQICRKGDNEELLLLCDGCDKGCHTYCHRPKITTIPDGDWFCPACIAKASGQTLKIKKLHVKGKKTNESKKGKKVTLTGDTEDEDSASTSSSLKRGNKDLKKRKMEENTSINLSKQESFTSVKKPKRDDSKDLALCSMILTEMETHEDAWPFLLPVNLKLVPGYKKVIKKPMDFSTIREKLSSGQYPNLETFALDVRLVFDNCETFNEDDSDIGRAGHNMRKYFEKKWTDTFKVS
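AlphaScreen displacement: compounds (up to 110uM) incubated 30 min at room temperature with a preformed 50 nM BAZ2B/50 nM biotinylated H3K14Ac peptide complex in PBS pH 7.4 with Tween-20. Donor and acceptor beads at 10 ug/mL final added, 20 min light-protected before reading.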
G9a block: qHTS Assay for Inhibitors of Histone Lysine Methyltransferase G9a; Histone-lysine N-methyltransferase EHMT2 (Homo sapiens), Q96KQ7; G9a H3K9 monomethylation, AlphaScreen, 2 h; Potency, µM (series often up to 102 µM), for the others: at the highest dose activity, negative = inhibition, actives largely listed as inhibitors; hit rate 8.8% among 350,000; note: % is set by controls: 0 for no effect and ±100 for the full control effect; nearly all actives have a fitted effect of over 75% in size
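Chemiluminescent proximity detection of H3K9 monomethylation, read after 10 min bead incubation in the dark. Reaction: 20 nM G9a, 500 nM biotin-H3K9 peptide, 20 uM SAM cofactor, 2 h, room temperature, following 15 min enzyme-compound preincubation.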
Active calls of the source: *; ? = inconclusive; / = not tested or not shown; [ ] = remark or other dose. The list is not random: actives were taken first. Their share in the collection is about 12%. Calls come from the whole dose curve; as a rule, active = well fitted curve in the direction sought with a large enough effect; inconclusive = small, poorly fitted or top-dose-only effect, or another doubt; inactive = no such curve, though single readings can be large; an effect the other way counts as inactive or inconclusive. Potency is the fitted concentration of half-maximal effect.

SMILES	JMJD2A Tudor inh	Sfp PPTase inh	HP1b chromo inh	BAZ2B block	G9a block
COc1ccc(-c2cn3c(n2)sc2cc(C(=O)NCc4ccccc4)ccc23)cc1	-14.5%	/	27.3%	-19.8%	-32.5%[59 µM]
Cc1cc(NC(=O)CSc2nc3cc(C(=O)NCCCOC(C)C)ccc3c(=O)n2Cc2ccco2)no1	-11.0%	56.2µM*	-0.6%	-10.3%	-0.4%
CCn1c(=O)n(CC)c2cc(N3CCCC3)c(NC(=O)c3ccc(F)cc3)cc21	-21.0%	-19.2%	26.1%	?	44.7µM*
CCOc1ccc(S(=O)(=O)NN=C2CCN(C(C)=O)CC2)cc1	-11.6%	13.1%	37.2%	1.5%	50.1µM*
O=c1c2ccccc2sc2c(CO)ccc(NCCN3CCCCC3)c12	50.1µM*	/	?	/	/
Cc1ccc(S(=O)(=O)c2cnc(SCC(=O)Nc3cc(C)cc(C)c3)nc2N)cc1	-8.9%	/	15.5%	-3.0%	-4.7%[59 µM]
CCOc1ccccc1N1CCN(CC(=O)Nc2nc(C)c(C(=O)N(C)C)s2)CC1	14.1µM*	-5.5%	1.0%	-6.2%	/
NC(C(=O)O)C(O)C(=O)O (configuration not stated)	/	8.7%	/	/	/
O=C(CCc1ccccc1)Nc1nncs1	1.0%	12.6%	20.3%	1.1%	20.1%
COc1ccc(N2CCN(c3ccc(N4C(=O)COCC4=O)cc3[N+](=O)[O-])CC2)cc1	-32.4%	12.0%	-13.8%	?	50.1µM*
O=C(Nc1ccc(Cl)cc1)OCCN1CCN(Cc2ccccc2)CCC1=O	/	-4.1%	/	/	9.7%[59 µM]
COc1ccc(/C=N/n2c(-c3cc(C)[nH]n3)n[nH]c2=S)cc1	3.55µM*	-28.0%	?	-26.6%	2.24µM*
CSCSC1=C(C#N)C(c2ccccc2Cl)C(C(C)=O)=C(C)N1 (configuration not stated)	-28.8%	?	59.4%	29.8%	3.98µM*
Cc1ccc(S(=O)(=O)CCC(=O)Nc2nc(-c3cccnc3)cs2)cc1	-5.3%	7.8%	53.5%	-13.3%	7.4%[59 µM]
Cn1c(N/N=C/c2cc3ccccc3nc2Cl)nc2ccccc21	7.1%	79.4µM*	29.5%	-3.1%	11.9%[59 µM]
O=C(CN1CCN(CC(=O)Nc2ccccc2Cl)CC1)Nc1ccc2c(c1)OCCO2	16.4%[11.4 µM]	1.0%	40.0%	-7.7%	25.1µM*
O=C(Cc1csc(NC(=O)Nc2ccc(Cl)cc2)n1)NC1CCCC1	-17.8%	/	18.8%	-27.7%	?
Oc1cccc(C(=S)N2CCCCC2)c1	-9.8%[11.4 µM]	22.4µM*	-23.3%	-20.4%	31.6µM*
CCCCN(C)C(=S)Nc1ccc2nc(N3CCN(CC)CC3)cc(C)c2c1	-7.4%[11.4 µM]	5.6%	13.7%	-29.0%	44.7µM*
COc1ccc(C2/C=C\CN(C(=O)c3ccccc3)C(Cc3ccccc3)C(=O)N2Cc2ccc(F)cc2)cc1 (configuration not stated)	-20.7%	-7.3%	6.2%	/	/
COc1ccc(CCNC(=O)COC(=O)C2CC2C)cc1OC (configuration not stated)	7.4%	/	38.6%	10.2%	8.2%[12.7 µM]
COc1ccc(NC(=O)c2c(NCc3ccc(C)o3)sc3c2CCC(C)C3)c(OC)c1 (configuration not stated)	28.2µM*	/	-16.8%	-38.3%	15.8µM*
Cc1ccc(C(=O)C2=C(O)C(=O)N(c3ncccn3)C2c2ccccc2F)o1 (configuration not stated)	1.2%	?	56.1%	-18.8%	?
CN(C(=O)CSc1nc2cc([N+](=O)[O-])ccc2n1-c1ccc(F)cc1)C1CCS(=O)(=O)C1 (configuration not stated)	79.4µM*	-0.8%	25.4%	-29.5%	20µM*
Cc1cccc(C(=O)Nc2cc3c(cc2N2CCCCC2)n(C)c(=O)n3C)c1	-21.6%	/	15.0%	50.1µM*	-41.9%[59 µM]
SMILES	JMJD2A Tudor inh	Sfp PPTase inh	HP1b chromo inh	BAZ2B block	G9a block
CC(=O)N[C@@H](Cc1ccc(O)cc1)CN1C(N)=NC[C@@H]1CC(C)C	-17.9%	2.5%	46.9%	-0.3%	/
O=C(NNC(=O)C1CCCCC1)C(=O)NC1CCCCC1	?	-1.1%	9.2%	0.8%	10µM*
Cn1nnc2c[n+](CC(=O)c3ccc4ccccc4c3)cc(Br)c21	-27.6%	9.3%	19.6%	?	56.2µM*
Cc1ccccc1NC(=O)C1Cc2ccccc2CN1C(=O)c1ccco1 (configuration not stated)	-4.7%	?	10.9%	-11.4%	?
CCOc1cc(C2Sc3ccccc3NC3=C2C(=O)c2ccccc23)ccc1O (configuration not stated)	14.1µM*	/	?	/	12.6µM*
Oc1cccc(/C=N/NC(=S)NCCN2CCOCC2)c1O	22.4µM*	6.6%	31.5%	8.91µM*	3.3%[12.7 µM]
CCSC1=C(C#N)C(c2ccccc2Cl)C(C(=O)c2cccs2)C(O)(C(F)(F)F)N1 (configuration not stated)	-16.8%[57.1 µM]	2.8%	44.9%	-8.4%	10µM*
Cn1cncc1C#Cc1ccc2cc(CCCO)oc(=O)c2c1	-25.5%	/	26.1%	-0.7%	9.4%[0.501 µM]
COc1ccc(NC(=O)Cc2nnc(SCC(=O)NC3CCCCC3)n2C)cc1	-16.1%	4.1%	21.5%	1.5%	11.4%
C=CCc1c(C)nc(-c2ccccc2)nc1N/N=C(\C)c1ccccc1	-28.5%	44.7µM*	31.1%	-33.2%	?
O=C1CCCC2=C1C1(CCCC1)N=C(Nc1nc3ccccc3n1Cc1ccccc1)N2	-20.6%	/	/	/	/
COc1ccccc1NC(=O)c1c(NC(=O)Cc2ccccc2)sc2c1CCC(C(C)(C)C)C2 (configuration not stated)	10.0%	/	32.9%	3.0%	-46.3%[59 µM]
CCCCN1CN(S(=O)(=O)c2ccc(OC)cc2)c2nc3ccccc3nc21	-19.9%	-21.5%	38.4%	?	35.5µM*
CCOC(=O)c1c(NC(C)=O)c2c3c(sc2n1Cc1nc(-c2ccccc2OCC)oc1C)CCCC3	-3.6%	/	32.6%	-17.4%	1.7%[59 µM]
COc1ccc(C(=O)CC(Nc2ccc([N+](=O)[O-])cc2)c2ccc(OC)cc2)cc1 (configuration not stated)	?	7.7%	-21.3%	-11.0%	?
CCOC(=O)C1CCCC12Nc1cccc3cccc(c13)N2 (configuration not stated)	?	/	-17.1%[57 µM]	/	/
N/C(=N\N=C\c1ccc2c(c1)OCO2)SC1CC(=O)N(c2ccc(C(=O)O)cc2)C1=O (configuration not stated)	-18.1%	-15.6%	15.2%	?	?

Source: PubChem (National Center for Advancing Translational Sciences (NCATS))
